# This is one part of a sample in which hits are shown more often than they occur.
# DT40 TDP1 CPT: growth inhibition of DT40 Tdp1-/-;hTDP1 cells with camptothecin (screen for TDP1 inhibitors). chicken DT40 Tdp1-/-;hTDP1 cells + 20 nM CPT, ATP luminescence, 48 h. Potency, µM (series often up to 46.2 µM), without a hit: at the top dose activity change, negative = growth inhibition, actives largely listed as inhibitors. 12% of 420,000 active; also: potency is read from the fitted curve at half-maximal effect; nearly all actives have a fitted effect of over 55% in size
#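 Cell growth measured by CellTiter-Glo luminescence after a minimum 48 h, 37 C compound exposure with 20 nM CPT in Tdp1-knockout DT40 cells stably expressing hTDP1, seeded 400/well; qHTS titration format.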
# HT1080 IDH1KD tx: toxicity to HT-1080 IDH1 knockdown cells (counter line) | HT-1080 IDH1 knockdown viability, ATP luminescence, 48 h | Potency, µM (titrated, usually from 46.1 µM), inactives show at the top dose activity, negative = toxicity, most hits filed as cytotoxic | 2% of 360,000 active;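 also: potency is read from the fitted curve at half-maximal effect; 0% = DMSO wells and -100% = cell-free medium wells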
#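 Viability of IDH1-knockdown HT-1080 fibrosarcoma cells was assessed by CellTiter-Glo after 48 h at 37 °C with titrated compound; concentration-effect curves were classified by fit quality and response size.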
# IL1B secr inh: blocks inflammasome-driven IL-1 beta release. 4.7% of 360,000 active. AID 743279. activity change, % at 57.5 µM. THP-1 LPS/ATP IL-1B secretion, AlphaLISA, 16 h; hits give low values; in the data active = activity change below about -50%; inconclusive = mostly about -30% to -49%
#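 Secreted IL-1B measured by AlphaLISA bead assay after 16 h compound exposure of THP-1 cells; compounds (final up to 57.5 uM) added 1 h before LPS (250 ng/mL) and ATP (1.25 mM) stimulation; lower signal means less secretion.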
# 12-LOX inh: inhibitors of human 12S-lipoxygenase ALOX12; P18054; purified 12hLO, xylenol orange hydroperoxide absorbance; Potency, µM (top dose mostly 108 µM), for the others: at the top dose activity change, negative = inhibition, most hits filed as inhibitors; 1.1% of 580,000 active; AID 1671190; also: potency is read from the fitted curve at half-maximal effect
# Target sequence (P18054 whole entry, looked up): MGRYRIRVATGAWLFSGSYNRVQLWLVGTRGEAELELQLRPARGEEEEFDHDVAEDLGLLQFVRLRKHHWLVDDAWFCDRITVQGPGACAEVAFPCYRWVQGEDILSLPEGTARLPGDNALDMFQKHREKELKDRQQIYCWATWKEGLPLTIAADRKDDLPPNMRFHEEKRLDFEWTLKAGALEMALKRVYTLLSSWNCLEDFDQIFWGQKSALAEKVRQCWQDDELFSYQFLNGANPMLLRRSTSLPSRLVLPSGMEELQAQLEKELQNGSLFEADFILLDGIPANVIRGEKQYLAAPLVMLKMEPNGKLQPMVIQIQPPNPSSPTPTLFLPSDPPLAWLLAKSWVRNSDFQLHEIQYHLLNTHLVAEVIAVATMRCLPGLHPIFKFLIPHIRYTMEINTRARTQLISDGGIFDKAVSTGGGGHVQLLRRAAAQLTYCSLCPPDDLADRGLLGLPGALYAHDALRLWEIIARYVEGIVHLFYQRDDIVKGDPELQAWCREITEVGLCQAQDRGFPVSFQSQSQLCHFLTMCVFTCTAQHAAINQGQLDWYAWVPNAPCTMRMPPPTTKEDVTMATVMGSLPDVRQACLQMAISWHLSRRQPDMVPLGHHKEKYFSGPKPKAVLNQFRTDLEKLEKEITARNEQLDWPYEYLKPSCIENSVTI
#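 Purified human 12hLO at 150 nM in 25 mM Hepes, 0.01% Triton X-100, pH 7.0, preincubated 15 min at room temperature with compound. Reaction started with 40 uM arachidonic acid, 30 min at room temperature. Hydroperoxide measured by Fe-xylenol orange, 573/405 nm absorbance ratio.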
# HT1080NT lethal: kills 2HG-producing HT-1080-NT fibrosarcoma cells; HT-1080-NT fibrosarcoma viability, CellTiter-Glo ATP luminescence, 48 h; Potency, µM (doses to about 46.1 µM), inactives show at the top dose activity, negative = less viability, hits mostly cytotoxic; 1.6% of 360,000 active; AID 686970;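 also: NT is the 2HG producing partner of a matched IDH1 knockdown line; potency is read from the fitted curve at half-maximal effect; 0% = DMSO-treated cells and -100% = media-only wells without cells; nearly all actives have a fitted effect of over 55% in size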
#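 HT-1080-NT; 750 cells/well; 5% FBS RPMI; 48 h compound, 37 degrees C; CellTiter-Glo luminescence; curve fitting and curve-class assignment.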
# DT40 TDP1 no CPT: qHTS for Inhibitors of human tyrosyl-DNA phosphodiesterase 1 (TDP1): qHTS in cells in absence of CPT. DT40 Tdp1-/- hTDP1 cells, no CPT, ATP luminescence, 48 h. Potency, µM (highest dose often 46.2 µM), inactives show at the highest dose activity change, negative = growth inhibition, usual class: inhibitors. 15% of 420,000 active. AID 686978, 2013; also: potency is read from the fitted curve at half-maximal effect; nearly all actives have a fitted effect of over 55% in size
#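 Growth of hTDP1-complemented DT40 Tdp1-knockout cells is measured by ATP luminescence after at least 48 hr compound exposure at 37 °C, with DMSO substituting for the 20 nM CPT used in the parallel screen.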
# Active calls of the source: *; i = inactive; u = inconclusive; x = no result shown; [ ] = remark or other dose. Unless noted, calls follow the shape of the dose curve; as a rule, active = well fitted curve in the direction sought with a large enough effect; inconclusive = small, poorly fitted or top-dose-only effect, or another doubt; inactive = no such curve, though single readings can be large; an effect the other way counts as inactive or inconclusive. Unless noted, % is scaled to controls: 0 for no effect and ±100 for the full control effect.
SMILES,DT40 TDP1 CPT,HT1080 IDH1KD tx,IL1B secr inh,12-LOX inh,HT1080NT lethal,DT40 TDP1 no CPT
CCc1nc2c(OCc3c(C)noc3C)cccn2c1N(C=O)Cc1ccc(OC)cc1,23µM*,0%,6,-16%,1%,15µM*
Cc1ccccc1OCC(O)CN(Cc1ccccc1O)C1CCCCC1 (stereo unspecified),16µM*,u,-66*,4%,u,13µM*
CN(CC(O)COc1ccccc1F)C1CCCCC1 (stereo unspecified),0%,2%,12,-5%,4%,-3%
COc1ccc(OC)c(-c2cc(C(=O)Nc3c(C)nn(Cc4ccccc4)c3C)no2)c1,18µM*,u,u,2%,-27%,23µM*
O=C(c1cccc(Cl)c1)N1CCN(C(=O)c2nnn3c2COC(c2ccc(F)cc2)C3)CC1 (stereo unspecified),x,x,x,15%,x,x
CCOc1ccccc1N(C(=O)c1snc(C(N)=O)c1N)C(C(=O)NCC1CCCO1)c1ccc2ncccc2c1 (stereo unspecified),-1%,-1%,-17,u,0%,-2%
Cc1cc(Cl)c(OCCOCCN2CCN(C)CC2)c(Br)c1,u,6%,-13,u,0%,u
OC(COC(c1ccccc1)c1ccccc1)CN1CCc2ccccc2C1 (stereo unspecified),u,u,-87*,1%,-30%,21µM*
CCC(=O)n1nc(-c2ccc(OC)cc2)nc1SCc1ccccc1,x,x,x,-17%,x,x
CN(C)CCCNc1nc2sc3c(c2c(=O)n1CCc1ccccc1)CCCCC3,u,u,x,u,u,16µM*
CCOCCCn1c(SCC(=O)Nc2ccccc2OC)nc2ccccc2c1=O,u,-4%,-1,13%,-1%,16µM*
CC1C(=O)C(C)C(c2ccc([N+](=O)[O-])cc2)NC1c1ccc([N+](=O)[O-])cc1 (stereo unspecified),u,-18%,-8,0%,0%,18µM*
COC(CNC(=O)c1cnn2c(C)c(Cc3ccccc3)c(C)nc12)OC,u,-9%,u,45%,-2%,16µM*
COc1ccc(OC)c(-c2nnc3n2N=C(c2ccc(OC)c(OC4CCOC4)c2)CS3)c1 (stereo unspecified),x,x,x,-15%,x,x
COCc1cn(C[C@H]2C[C@@H](NC(=O)c3cc(C)n(C)n3)[C@H](O)[C@@H]2O)nn1,x,x,x,62%,x,x
CCOC(=O)[C@]12CCCC=C1N(Cc1ccc3c(c1)OCO3)C(=O)[C@H](CC(=O)N1CCC(c3ccccc3)CC1)C2,18µM*,u,-76*,-22%,u,21µM*
CC(CN1c2ccccc2Sc2ccccc21)N(C)C (stereo unspecified),u,0%,u,u,1%,u
CC1CCCN(c2c3c(nc4ccccc24)CCCC3)C1 (stereo unspecified),u,7%,-89*,u,10%,u
CC(=O)NC(c1cccc(F)c1)c1nc(-c2csc3ccccc23)cs1 (stereo unspecified),23µM*,-16%,-11,u,-24%,u
O=C(NCc1ccncc1)C12CC3CC(CC(C3)C1)C2,10%,-6%,13,40%,2%,-9%
COc1ccc(CNC(=O)CC(c2ccc(OC)cc2)N2Cc3ccccc3C2=O)cc1 (stereo unspecified),u,x,x,0%,x,16µM*
CCC[C@H]1NC(=O)[C@H](C)N(C)C(=O)C(C)(C)C(=O)C(C)NC(=O)[C@H](Cc2ccc(OC)cc2)N(C)C(=O)[C@H](C(C)C)N(C)C(=O)CNC(=O)[C@H](CC(C)C)N(C)C(=O)CNC(=O)[C@H]([C@@H](C)CC)OC(=O)[C@H]1C (stereo partly specified),0.033µM*,1µM*,-29,u,0.82µM*,0.021µM*
c1ccc(Cn2cc(CN3CCCC3)c(-c3ccc4c(c3)OCO4)n2)cc1,x,x,x,18%,x,x
COc1ccc(-c2ccc(C)cc2)cc1[C@H]1[C@@H]2C=CCC[C@@]2(C)C(=O)N1Cc1ccccc1,u,u,4,-26%,u,u
COc1ccc(-c2c(-c3ccc(S(C)(=O)=O)cc3)sc3ccc(OC)cc23)cc1,u,4%,-2,-10%,0%,13µM*
SMILES,DT40 TDP1 CPT,HT1080 IDH1KD tx,IL1B secr inh,12-LOX inh,HT1080NT lethal,DT40 TDP1 no CPT
CCOCCCNC(=O)/C(C#N)=C/c1ccc(Cl)c([N+](=O)[O-])c1,2.6µM*,33µM*,-29,u,23µM*,7.3µM*
FC(F)(F)c1cccc(CSc2nc(-c3ccccc3)c3ccccc3n2)c1,x,x,x,-27%,x,x
Cc1ccc(S(=O)(=O)N2CCOCC2)cc1N/N=C(\C#N)c1nc2ccccc2[nH]1,u,-11%,2,-1%,-5%,26µM*
COC(=O)c1[nH]c2ccc(C)cc2c1NC(=O)CCN1CCCCC1,x,x,x,0%,x,x
CS(=O)(=O)Oc1ccc2cc(-c3ccccc3)c(=O)oc2c1,x,x,x,-23%,x,x
Cc1cc2ccccn2c1C(C[N+](=O)[O-])c1ccc(N(C)C)cc1 (stereo unspecified),16µM*,-23%,7,-16%,-1%,u
COc1ccc(-c2csc(Nc3ccccc3)n2)cc1,u,u,-56*,u,u,u
N#CCSC1=Nc2ccccc2C2=NC(CCC(=O)N3CCN(c4ccccc4)CC3)C(=O)N12 (stereo unspecified),-9%,-4%,-15,-16%,-7%,-26%
CC(=O)N1CC2(CCN(Cc3nnc(-c4ccco4)o3)CC2)CC1C(=O)O (stereo unspecified),x,x,x,99%,x,x
O=C1COc2ccc(-c3cc(-c4ccc(Cl)cc4)c4c(n3)-c3ccccc3OC4)cc2N1,1µM*,x,x,-24%,x,2.3µM*
NC(CCc1ccccc1)c1csc(Nc2nccc(C(F)(F)F)n2)n1 (stereo unspecified),u,u,-18,u,16µM*,u
Oc1[nH]c2ccccc2c1N=NC(=S)N1CCOCC1,1.6µM*,u,130,x,u,1.5µM*
